In this assay the target is Nonstructural protein 3 (Zika virus) (UniProt A0A024AXB9).
The mark [1] stands for this setting: PRVABC59, Concentration 50.0 uM, Number of replicates 1.0.

Each structure is given as a SMILES string. Out of some 2,700 compounds screened, about 160 (5.9%) showed an effect of 50% or more. For the sample, strong results were picked, then their nearest neighbours and some compounds at random.

Nonstructural protein 3 (Zika virus), sequence (A0A024AXB9 as listed by the source): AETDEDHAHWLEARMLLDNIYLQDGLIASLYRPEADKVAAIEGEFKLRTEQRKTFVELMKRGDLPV

For `Cc1ccc(N)cc1NC(=O)c1ccc2c(c1)CCNCC2`, the inhibition runs as follows: (PRVABC59, Concentration 49.95 uM, Number of replicates 2.0, Standard deviation 12.72305005425739 %) -5.44%; (PRVABC59, Concentration 99.9 uM, Number of replicates 2.0, Standard deviation 9.350903464198954 %) 18.5%.

Take `CN1[C@@H]2CCC[C@H]1C[C@@H](NC(=O)C1CCN(c3ccc(C=O)cc3)CC1)C2`: the inhibition under setting [1] was 43.1%.

Take `O=Cc1ccc(N2CCC(C(=O)NC[C@@H]3CCCN4CCCC[C@H]34)CC2)cc1`: the inhibition under setting [1] amounted to 36.4%.

As for `N#Cc1ccc(NC(=O)C2CCN(c3ccc(C=O)cc3)CC2)cc1Br`, the inhibition under setting [1] amounted to 22.8%.

On to `CCN1CCN(c2ccc(NC(=O)C3CCN(c4ccc(C=O)cc4)CC3)cc2)CC1`, for which the inhibition under setting [1] worked out at 54.8%.

Consider `Cc1ccc2cccc(NC(=O)C3CCN(c4ccc(C=O)cc4)CC3)c2n1`, for which, under setting [1], the inhibition is 60.8%.

On to `CCn1ccnc(N2CC[C@H](c3cccc(C#N)c3)C2)c1=O`, for which the inhibition turned out to be 20.3% (PRVABC59, Concentration 50.0 uM, Number of replicates 2.0, Standard deviation 16.00595625597801 %); 15.1% (PRVABC59, Concentration 100.0 uM, Number of replicates 2.0, Standard deviation 3.036416764525631 %); 25.1% (PRVABC59, Concentration 200.0 uM, Number of replicates 2.0, Standard deviation 6.611719762363672 %).

With `CNc1cc(COc2cccnc2F)nc(N2CCNCC2)n1`, the inhibition is, setting by setting: (PRVABC59, Concentration 49.5 uM, Number of replicates 2.0, Standard deviation 2.059359081452019 %) 4.89%; (PRVABC59, Concentration 99.01 uM, Number of replicates 2.0, Standard deviation 2.151250675148563 %) 12.3%; (PRVABC59, Concentration 198.0 uM, Number of replicates 2.0, Standard deviation 2.3891841335084476 %) 24%.

For `CCn1ccnc(N2CC[C@H](c3ccc(F)cc3)C2)c1=O`, the inhibition was determined as 8.78% (PRVABC59, Concentration 49.5 uM, Number of replicates 2.0, Standard deviation 0.27991239382631117 %); 18.2% (PRVABC59, Concentration 99.01 uM, Number of replicates 2.0, Standard deviation 0.05869134101275442 %); 32.5% (PRVABC59, Concentration 198.0 uM, Number of replicates 2.0, Standard deviation 0.2009049231321535 %).

As for `NC(=O)C1CCN(Cc2c[nH]c3ccccc23)CC1`, the inhibition was determined as 5.72% (PRVABC59, Concentration 49.5 uM, Number of replicates 2.0, Standard deviation 3.887096953751933 %); 14.1% (PRVABC59, Concentration 99.01 uM, Number of replicates 2.0, Standard deviation 2.3727111220616615 %); 27.9% (PRVABC59, Concentration 198.0 uM, Number of replicates 2.0, Standard deviation 2.367525373820881 %).

As for `O=C(O)c1ccn(C2CCN(Cc3c[nH]c4ccccc34)CC2)n1`, the inhibition (PRVABC59, Concentration 49.5 uM, Number of replicates 2.0, Standard deviation 1.5195725914554161 %) was 20.5%; the inhibition (PRVABC59, Concentration 99.01 uM, Number of replicates 2.0, Standard deviation 1.1461623032421138 %) is 35.4%; the inhibition (PRVABC59, Concentration 198.0 uM, Number of replicates 2.0, Standard deviation 1.0942994260377004 %) came to 52.6%.

`c1ccc2c(CN3CCC(n4cccn4)CC3)c[nH]c2c1`: the inhibition worked out at 26.9% (PRVABC59, Concentration 49.5 uM, Number of replicates 2.0, Standard deviation 0.7832462431332359 %); 42.5% (PRVABC59, Concentration 99.01 uM, Number of replicates 2.0, Standard deviation 1.440111283496493 %); 60.2% (PRVABC59, Concentration 198.0 uM, Number of replicates 2.0, Standard deviation 0.6771494756145803 %).

Regarding `NC(=O)[C@H]1CCCN(Cc2c[nH]c3ccccc23)C1`, the inhibition was found to be 3.79% (PRVABC59, Concentration 49.5 uM, Number of replicates 2.0, Standard deviation 3.1390869089666538 %); 10.6% (PRVABC59, Concentration 99.01 uM, Number of replicates 2.0, Standard deviation 3.56900861889403 %); 20.5% (PRVABC59, Concentration 198.0 uM, Number of replicates 2.0, Standard deviation 2.510612912991002 %).

Consider `NC[C@H]1C[C@@H](NC(=O)[C@@H](NC(=O)OCc2ccccc2)c2ccc(OCc3ccccc3)cc2)C1`, for which the inhibition runs as follows: (PRVABC59, Concentration 49.5 uM, Number of replicates 2.0, Standard deviation 0.8838686407925086 %) 24%; (PRVABC59, Concentration 99.01 uM, Number of replicates 2.0, Standard deviation 0.4383595932929543 %) 66.8%; (PRVABC59, Concentration 198.0 uM, Number of replicates 2.0, Standard deviation 0.05241044906026695 %) 91.6%.

`NC[C@H]1C[C@H](NC(=O)[C@@H](NC(=O)OCc2ccccc2)c2ccc(OCc3ccccc3)cc2)C1`: the inhibition is, setting by setting: (PRVABC59, Concentration 49.5 uM, Number of replicates 2.0, Standard deviation 1.2395145381206512 %) 10.3%; (PRVABC59, Concentration 99.01 uM, Number of replicates 2.0, Standard deviation 2.826506577153246 %) 46.7%; (PRVABC59, Concentration 198.0 uM, Number of replicates 2.0, Standard deviation 0.7649713696189122 %) 82.7%.

Turning to `COc1cnccc1NC(=O)c1cccn(CC(C)C)c1=O`, the inhibition worked out at 14.1% (PRVABC59, Concentration 49.5 uM, Number of replicates 2.0, Standard deviation 2.517858799186995 %); 24.9% (PRVABC59, Concentration 99.01 uM, Number of replicates 2.0, Standard deviation 2.0130939800794283 %); 38% (PRVABC59, Concentration 198.0 uM, Number of replicates 2.0, Standard deviation 1.1565850502914639 %).

Consider `O=C1NCc2ccccc2C12CCN(C1CS(=O)(=O)C1)CC2`, for which the inhibition reads like this: (PRVABC59, Concentration 49.5 uM, Number of replicates 2.0, Standard deviation 2.478163590707131 %) -2.5%; (PRVABC59, Concentration 99.01 uM, Number of replicates 2.0, Standard deviation 1.6189007436906162 %) -1.76%; (PRVABC59, Concentration 198.0 uM, Number of replicates 2.0, Standard deviation 2.7604333789428463 %) -2.06%.

As to `N#C[C@H](c1c[nH]c2ccccc12)N1CCCCC1`, the inhibition is, setting by setting: (PRVABC59, Concentration 49.5 uM, Number of replicates 2.0, Standard deviation 0.9976655532404076 %) 2.57%; (PRVABC59, Concentration 99.01 uM, Number of replicates 2.0, Standard deviation 2.0662033924754 %) 3.53%; (PRVABC59, Concentration 198.0 uM, Number of replicates 2.0, Standard deviation 2.2933585318984724 %) 2.01%.

Regarding `CN(C)Cc1ccc(C(=O)Nc2cc(Cl)cc(C(=O)NC(C)(C)CO)c2)[nH]1`, the inhibition (PRVABC59, Concentration 49.5 uM, Number of replicates 2.0, Standard deviation 0.7294034755731748 %) was 25.7%; the inhibition (PRVABC59, Concentration 99.01 uM, Number of replicates 2.0, Standard deviation 0.13537432871783928 %) was 38.6%; the inhibition (PRVABC59, Concentration 198.0 uM, Number of replicates 2.0, Standard deviation 2.37813693875156 %) came to 53.1%.

As to `CC(C)(CO)NC(=O)c1cc(Cl)cc(NC(=O)c2cc(Cl)ccc2O)c1`, the inhibition amounted to 7.55% (PRVABC59, Concentration 49.5 uM, Number of replicates 2.0, Standard deviation 2.1093755895168673 %); 13.5% (PRVABC59, Concentration 99.01 uM, Number of replicates 2.0, Standard deviation 4.458409623609473 %); 19.6% (PRVABC59, Concentration 198.0 uM, Number of replicates 2.0, Standard deviation 1.5634862358558868 %).

For the molecule `CN(C)Cc1cccc(C(=O)Nc2cc(Cl)cc(C(=O)NC(C)(C)CO)c2)c1`, the inhibition came to 6.06% (PRVABC59, Concentration 49.5 uM, Number of replicates 2.0, Standard deviation 1.8243044214328226 %); 12.5% (PRVABC59, Concentration 99.01 uM, Number of replicates 2.0, Standard deviation 1.3712089412013073 %); 22% (PRVABC59, Concentration 198.0 uM, Number of replicates 2.0, Standard deviation 2.8457565601547175 %).

`O=C(Nc1ccc2c(c1)B(O)OC2)c1cccc(OCc2c(Cl)cccc2Cl)c1`: the inhibition by setting is: (PRVABC59, Concentration 49.5 uM, Number of replicates 2.0, Standard deviation 1.6182218422548027 %) 13.7%; (PRVABC59, Concentration 99.01 uM, Number of replicates 2.0, Standard deviation 3.3767515547267357 %) 18.1%; (PRVABC59, Concentration 198.0 uM, Number of replicates 2.0, Standard deviation 1.8193304189589607 %) 26.3%.

Turning to `O=C(NC[C@H]1CCCO1)c1cc(Cl)ccc1NS(=O)(=O)c1ccc(Oc2ccccc2Cl)cc1`, the inhibition is 37% (PRVABC59, Concentration 49.5 uM, Number of replicates 2.0, Standard deviation 0.526737151348054 %); 35.9% (PRVABC59, Concentration 99.01 uM, Number of replicates 2.0, Standard deviation 0.29372509619508946 %); 19.9% (PRVABC59, Concentration 198.0 uM, Number of replicates 2.0, Standard deviation 0.7843616173322282 %).

With `C[C@H]1COCCN1C(=O)c1cc(Cl)ccc1NS(=O)(=O)c1ccc(Oc2ccccc2Cl)cc1`, the inhibition is 17% (PRVABC59, Concentration 49.5 uM, Number of replicates 2.0, Standard deviation 0.03588483834653944 %); 40.8% (PRVABC59, Concentration 99.01 uM, Number of replicates 2.0, Standard deviation 0.6631068200403265 %); 58.7% (PRVABC59, Concentration 198.0 uM, Number of replicates 2.0, Standard deviation 0.09361590556282165 %).

As to `O=C(NC[C@H]1CCOC1)c1cc(Cl)ccc1NS(=O)(=O)c1ccc(Oc2ccccc2Cl)cc1`, the inhibition (PRVABC59, Concentration 49.5 uM, Number of replicates 2.0, Standard deviation 4.1620208465884945 %) was 16.4%; the inhibition (PRVABC59, Concentration 99.01 uM, Number of replicates 2.0, Standard deviation 1.5720504754733005 %) was found to be 31.6%; the inhibition (PRVABC59, Concentration 198.0 uM, Number of replicates 2.0, Standard deviation 3.020626194849933 %) was 23.3%.

As to `C[C@@H](NC(=O)c1cc(Cl)ccc1NS(=O)(=O)c1ccc(Oc2ccccc2Cl)cc1)[C@H]1CCCO1`, the inhibition by setting is: (PRVABC59, Concentration 49.5 uM, Number of replicates 2.0, Standard deviation 0.31998022259385983 %) 30.9%; (PRVABC59, Concentration 99.01 uM, Number of replicates 2.0, Standard deviation 0.2133183501303701 %) 35.1%; (PRVABC59, Concentration 198.0 uM, Number of replicates 2.0, Standard deviation 0.1263515313886271 %) 23.8%.

Turning to `O=C(c1cc(Cl)ccc1NS(=O)(=O)c1ccc(Oc2ccccc2Cl)cc1)N1CCC[C@H](O)C1`, the inhibition was found to be 8.55% (PRVABC59, Concentration 49.5 uM, Number of replicates 2.0, Standard deviation 2.1414055085112063 %); 39.7% (PRVABC59, Concentration 99.01 uM, Number of replicates 2.0, Standard deviation 0.8713297847731235 %); 79.8% (PRVABC59, Concentration 198.0 uM, Number of replicates 2.0, Standard deviation 0.024611062132057417 %).

One may read the inhibition as the change of the read-out against control, counted positive when it falls.
